About 83,000 compounds went through this panel and 20% of them were active in at least one assay; those are over-represented in the sample as a whole.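 Activity criterion: percent growth below 10, measured after cells in 96-well plates were exposed to a single compound concentration for 48 hours.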 The source made the active and inactive calls.
system: NCI-H226 lung; assay: NCI-60 one-dose screen, 48 h (100 = growth as untreated, 0 = no growth, -100 = all killed); conditions: 10 µM
Experimental: Growth inhibition of the NCI-H226 human Non-Small Cell Lung tumor cell line is measured as a screen for anti-cancer activity. Cells are grown in 96 well plates and exposed to the test compound for 48 hours. Compounds are tested at a single concentration, which is 10^-5 M for most compounds. The reported endpoint is percent growth (GI% or GIPRCNT), where numbers from 0 - 100% represent growth inhibition, and numbers from -100% - 0 represent cell death. For example, a value of 40 represents 60% growth inhibition. A value of 0 means no net growth occurred over the course of the experiment. A value of -40 indicates 40% of cells at the beginning of the experiment died by the end of the experiment. A value of -100 means all cells are dead at the end of the experiment.
NCI-60 Human Tumor Cell Lines Screen was performed using the standard one-dose NCI protocol, which is described in more detail at https://dtp.cancer.gov/discovery_development/nci-60/default.htm.
Compounds with GIPRCNT values below 10 were considered active. Activity score was based on GIPRCNT using the following formula: […]
Score is 0 for GIPRCNT values of 100 or above, 50 for GIPRCNT values of 0, and 100 for GIPRCNT values of -100.

| SMILES | growth |
| --- | --- |
| CC[C@]12C=CCN3CC[C@@]4(c5ccc(OC)cc5N(C)[C@H]4[C@@](O)(C(=O)OC)[C@@H]1OC(=O)CCC[P+](c1ccc(F)cc1)(c1ccc(F)cc1)c1ccc(F)cc1)[C@@H]32 | 46.9% (inactive) |
| C[C@H]1[C@H](OC(=O)CCC(=O)N(CCCc2cn(-c3ccc([N+](=O)[O-])cc3)nn2)CCNc2ccnc3cc(Cl)ccc23)O[C@@H]2OC3(C)CC[C@H]4[C@H](C)CC[C@@H]1[C@@]24OO3 | 61.6% (inactive) |
| O=C(/C=C/c1ccccc1Cl)c1nc2ccccc2n1Cc1ccc(F)cc1 | -75.1% (active) |
| CC12CCC3(CCC(=O)NCCCNc4ccnc5cc(Cl)ccc45)[C@@](C)(OO[C@]3(C)O1)O2 | 0.706% (active) |
| O=C(/C=C/c1ccc(Cl)cc1)c1nc2ccccc2n1Cc1ccc(Br)cc1 | 57.4% (inactive) |
| C[C@H]1[C@H](OC(=O)CCC(=O)Nc2cnccn2)O[C@@H]2OC3(C)CC[C@H]4[C@H](C)CC[C@@H]1[C@@]24OO3 | 74.8% (inactive) |
| CC1=C(CCC=O)C2=C(C)C3(CC3)[C@@](C)(O)C(=O)C2=C1 | -61.5% (active) |
| COCCOCCOCCOc1ccc(-n2cc(CCCN(CCNc3ccnc4cc(Cl)ccc34)C(=O)CCC(=O)O[C@@H]3O[C@@H]4OC5(C)CC[C@H]6[C@H](C)CC[C@@H]([C@H]3C)[C@@]46OO5)nn2)cc1 | 53.5% (inactive) |
| CCOP(=O)(CC(F)(F)C(F)(F)F)OCC | -23.5% (active) |
| COCCOCCOCCOc1ccc(-n2cc(-c3ccc(O[C@H]4O[C@@H]5OC6(C)CC[C@H]7[C@H](C)CC[C@@H]([C@H]4C)[C@@]57OO6)cc3)nn2)cc1 | 79.7% (inactive) |
| O=C(/C=C/c1cccc(Br)c1)c1nc2ccccc2n1Cc1ccc(Br)cc1 | -67.7% (active) |
| CC[C@@]12CC(C(=O)OC)=C3Nc4cc5c(cc4[C@@]34CCN(C[C@H]3O[C@H]31)[C@@H]24)[C@@H]1[C@H](O5)[C@@H](O)[C@@]2(CC)CC(C(=O)OC)=C3Nc4cc(OC)ccc4[C@@]34CCN1[C@@H]24 | -4.56% (active) |
| C[C@H]1[C@H](OC(=O)CCC(=O)N(CCCc2cn(-c3ccc(CN4CCOCC4)cc3)nn2)CCNc2ccnc3cc(Cl)ccc23)O[C@@H]2OC3(C)CC[C@H]4[C@H](C)CC[C@@H]1[C@@]24OO3 | 54.1% (inactive) |
| COc1cc(OC)c(/C=C/C(=O)c2nc3ccccc3n2Cc2ccc(F)cc2)c(OC)c1 | 72.8% (inactive) |
| O=C(NC([Se])=NC1CCCCC1)c1ccc2c(c1)OCO2 | 85.6% (inactive) |
| O=C(/C=C/c1ccc(Cl)cc1Cl)c1nc2ccccc2n1Cc1ccc(Br)cc1 | 55.7% (inactive) |
| CC12OOC(C)(OO1)C2CCC(=O)NCCCNc1ccnc2cc(Cl)ccc12 (stereo not given) | 94% (inactive) |
| CC[C@]12C=CCN3CC[C@@]4(c5ccc(OC)cc5N(C)[C@H]4[C@@](O)(C(=O)OC)[C@@H]1OC(=O)CCCC[P+](c1ccc(OC)cc1)(c1ccc(OC)cc1)c1ccc(OC)cc1)[C@@H]32 | -63.6% (active) |
| C#CC[Se]C(=O)c1ccc2n[se]nc2c1 | 23% (inactive) |
| CC(=C\C(=O)Oc1ccc2c3c1OC1C(O)CCC4(O)C(C2)N(CC2CCC2)CCC314)/C=C1\CCCc2ccccc21 (stereo not given) | 56.3% (inactive) |

| SMILES | growth |
| --- | --- |
| CC(C)C[C@H](NC(=O)CNC(=O)C[C@H]1O[C@@H]2OC3(C)CC[C@H]4[C@H](C)CC[C@@H]([C@H]1C)[C@@]24OO3)B(O)O | -22.4% (active) |
| O=C(/C=C/c1ccc(F)cc1)c1nc2ccccc2n1Cc1ccc(Br)cc1 | -66.2% (active) |
| N#C[Se]CC(=O)Nc1cccc(C(F)(F)F)c1 | -37.7% (active) |
| O=C(/C=C/c1ccccc1)c1nc2ccccc2n1Cc1ccc(Br)cc1 | -71% (active) |
| O=C(/C=C/c1ccco1)c1nc2ccccc2n1Cc1ccc(F)cc1 | 77.9% (inactive) |
| O=C(/C=C/c1ccc(Cl)cc1Cl)c1nc2ccccc2n1Cc1ccc(F)cc1 | 38.7% (inactive) |
| CC(C)N=C([Se])NC(=O)c1ccccc1 | -33.5% (active) |
| CC1=C(C=O)C2=C(C)C3(CC3)[C@@](C)(O)C(=O)C2=C1 | 45.9% (inactive) |
| CN(C)CCc1cn(C2CCC2)c2cccc(O)c12 | 69.6% (inactive) |
| CC12OOC(C)(OO1)C2CCC(=O)NCCNc1ccnc2cc(Cl)ccc12 (stereo not given) | 93.7% (inactive) |
| C=CCN=C([Se])NC(=O)c1ccc2c(c1)OCO2 | 119% (inactive) |
| CC1=C2C(=C[C@@](C)(COP(=O)(Oc3ccccc3)Oc3ccccc3)[C@@H]2O)C(=O)[C@@](C)(O)C12CC2 | -63.9% (active) |
| C[C@H]1[C@@H](Oc2ccc(-c3cn(-c4ccnc5cc(Cl)ccc45)nn3)cc2)O[C@@H]2OC3(C)CC[C@H]4[C@H](C)CC[C@@H]1[C@@]24OO3 | 48.2% (inactive) |
| CC[C@]12C=CCN3CC[C@@]4(c5ccc(OC)cc5N(C)[C@H]4[C@@](O)(C(=O)OC)[C@@H]1OC(=O)CCC[P+](c1ccc(C)cc1)(c1ccc(C)cc1)c1ccc(C)cc1)[C@@H]32 | -77.4% (active) |
| COc1ccc(/C=C/C(=O)c2nc3ccccc3n2Cc2ccc(Br)cc2)cc1 | 69.7% (inactive) |
| COC(=O)C[C@](O)(CCCC(C)C)C(=O)O[C@H]1C(OC)=C[C@@]23CCCN2CCc2cc4c(cc2[C@@H]13)OCO4 | -12.3% (active) |
| COc1cc(OC)c(S(=O)(=O)N(CCCl)CCCl)cc1C(=O)/C=C/c1ccc(C)cc1 | 81.5% (inactive) |
| COc1ccc(OC)c(/C=C/C(=O)c2nc3ccccc3n2Cc2ccc(F)cc2)c1 | -42.4% (active) |
| O=C(/C=C/c1cccc(Br)c1)c1nc2ccccc2n1Cc1ccc(F)cc1 | 14.5% (inactive) |
| CC1=C(CCC=NNC(N)=O)C2=C(C)C3(CC3)[C@@](C)(O)C(=O)C2=C1 | -71.7% (active) |
